Assay results: the supplement of paper PMC4166925
± gives the standard deviation of the averaged measurements. In all, about 33,000 sequences were measured (“E-score (dimensionless, -0.5 to 0.5)”: median about -0.046, highest 2% from about 0.36 on). What follows is part of a selection rich in the highest values, with near analogues and random picks from the rest.

system: T1, SpTbr T-box DNA-binding domain (GST fusion); assay: PBM E-score of 8-mer (E-score (dimensionless, -0.5 to 0.5)); Tbr is Tbrain of the sea star Patiria miniata (Pm) or the sea urchin Strongylocentrotus purpuratus (Sp); higher = stronger binding preference; conditions: the construct has about 5 more residues each side
T1 sequence: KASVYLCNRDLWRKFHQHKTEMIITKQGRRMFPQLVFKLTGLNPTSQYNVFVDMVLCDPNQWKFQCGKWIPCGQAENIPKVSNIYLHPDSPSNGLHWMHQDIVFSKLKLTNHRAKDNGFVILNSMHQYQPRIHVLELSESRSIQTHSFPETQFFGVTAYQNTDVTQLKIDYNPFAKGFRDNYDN
How it was run: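 Expression of GST-fused Tbr T-box DNA-binding domains, each holding the full T-box plus roughly five flanking residues, was carried out in BL21 E. coli at 20 °C, with purification by glutathione affinity chromatography. Universal Agilent arrays made double-stranded by primer extension were incubated with the protein at 200 nM in PBS (pH 7.5), then scanned and quantified. All ungapped 8-mers were scored from probe intensities, and each received an enrichment E-score from the Universal PBM Analysis Suite, averaged over duplicate arrays.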

Sequence	PBM E-score of 8-mer
TAGTGTCA	0.395 ± 0.032
TGCACCCA	-0.00634 ± 0.056
AATGCAGT	-0.188 ± 0.028
CTTGACAC	0.436 ± 0.0093
TACCTCTA	-0.164 ± 0.002
AGATGTGC	0.161 ± 0.011
CACCTAGC	0.40555 ± 0.00015
CGCACCAG	0.242 ± 0.0071
TCGTAGCA	0.128 ± 0.038
AGGCGTCG	0.349 ± 0.018
ACGACACG	0.226 ± 0.042
ACGTAGGG	-0.127 ± 0.051
CACACTCC	0.402 ± 0.0059
AATCGCAG	0.0391 ± 0.046
CACACAAG	0.179 ± 0.038
ACCACACA	0.248 ± 0.037
ATCGTCAC	0.381 ± 0.011
GTGTAAAC	0.367 ± 0.02
CGCAGCAC	0.0169 ± 0.017
AATGTGGC	0.219 ± 0.02
AGGCGTGC	0.236 ± 0.052
AGTGTGTA	0.229 ± 0.018
GGCCGTAC	-0.249 ± 0.0084
CCACCATC	0.0489 ± 0.024
ACGTGTCC	0.0769 ± 0.048
AACCTGCG	0.0936 ± 0.029

Sequence	PBM E-score of 8-mer
GCAGTGCC	-0.102 ± 0.027
CAGTGTGC	0.106 ± 0.0063
ATACCTAT	-0.0845 ± 0.068
AGTTGTCG	0.293 ± 0.033
AGGCGTGA	0.4754 ± 0.0047
CCCAACTA	-0.164 ± 0.083
CCAATAAG	-0.199 ± 0.0037
GCTAACAC	0.417 ± 0.0044
AGCGAACG	0.0538 ± 0.025
ACGCGCCG	0.227 ± 0.11
CGAGGTGA	0.418 ± 0.01
ACAGCTCC	0.157 ± 0.0081
ACACATTG	0.368 ± 0.01
GCGTGCCA	0.128 ± 0.01
GTCACGCA	0.279 ± 0.017
ACTTGTGA	0.412 ± 0.011
AAATGGTA	-0.152 ± 0.041
GGGCGCTA	0.314 ± 0.014
GCTCGCCC	-0.196 ± 0.039
CCCGCGAA	0.371 ± 0.019
ACACTCTC	0.3695 ± 0.0036
AACACCAA	0.356 ± 0.012
GCTCGCCA	0.231 ± 0.017
AATGGCCT	-0.0378 ± 0.026
GTGGCAAA	0.309 ± 0.024
AGCTGTGG	0.129 ± 0.058

Sequence	PBM E-score of 8-mer
TATATGCA	-0.113 ± 0.014
TGTTAACA	0.421 ± 0.029
ATGTAAAC	0.0731 ± 0.026
AGTGTCGG	0.36 ± 0.015
AGTGTCGA	0.405 ± 0.0049
GCGCGCGC	0.0386 ± 0.035
CGCGAAAC	0.344 ± 0.0048
CCTGGGCG	0.118 ± 0.03
AACACCTC	0.481 ± 0.0063
CACTTGTA	0.116 ± 0.046
ACGCGAGA	0.219 ± 0.016
ACTCACAT	0.124 ± 0.049
ACCTGTAA	0.154 ± 0.021
AGACGACT	-0.202 ± 0.093
ACCAATGA	-0.0571 ± 0.11
AGTTAGCA	0.284 ± 0.045
CGCGAAAG	0.387 ± 0.015
CTAGGTTA	-0.16 ± 0.08
CTAGTTTC	-0.105 ± 0.053
GATCGCAC	0.442 ± 0.0075
ACACCCTA	0.371 ± 0.01
CAGTGTAA	0.0331 ± 0.071
GGCTCACA	0.161 ± 0.053
GAAGGTAC	-0.239 ± 0.019
CCTGGGAG	0.0895 ± 0.0077
CATCGCAC	0.376 ± 0.019

Sequence	PBM E-score of 8-mer
TGTTTCAA	-0.0693 ± 0.047
AGTGCTGA	0.0461 ± 0.029
ATCACTTG	0.169 ± 0.064
GGGTGCAA	0.271 ± 0.017
AACTGCTC	0.00139 ± 0.031
GATGTGAC	0.273 ± 0.019
CCCCAGCG	-0.148 ± 0.02
AGACCTCA	0.1 ± 0.022
ACACACTC	0.307 ± 0.019
ACGTTCAA	-0.145 ± 0.032
GGGTGCCA	0.3739 ± 0.003
CGCGAAGC	0.324 ± 0.033
GTGTCAAA	0.444 ± 0.0081
CACCTGCA	0.346 ± 0.0038
AAAGTGTT	0.416 ± 0.035
CGTCACAG	0.232 ± 0.0032
GCGCGAGA	0.3663 ± 0.0029
CACACCCC	0.419 ± 0.025
ACACACAT	0.328 ± 0.0053
ACACCTGT	0.4669 ± 0.0038
GAGTAAAC	-0.0192 ± 0.019
CCACTTCC	0.072 ± 0.0026
CAAGTGCC	0.266 ± 0.0062
ATTGTCAA	0.225 ± 0.019
AAACCTAG	0.0536 ± 0.035
CTTCTCAA	0.0891 ± 0.045

Sequence	PBM E-score of 8-mer
ACACCTCT	0.479 ± 0.0083
ACGATCAC	0.119 ± 0.031
ACACCACT	0.269 ± 0.02
GGAAGCAA	-0.216 ± 0.074
ACGCGCGA	0.393 ± 0.023
CCAAGTAA	-0.21 ± 0.095
GATGAGGC	-0.112 ± 0.027
CTAACACA	0.354 ± 0.0043
CAAGCACC	0.0313 ± 0.011
CCCCTTTC	-0.132 ± 0.052
ATTGTCAG	0.0298 ± 0.045
CAAATGAG	-0.158 ± 0.037
GAGGTGCA	0.338 ± 0.032
CACCTATG	0.427 ± 0.011
ACACGTCT	0.342 ± 0.0038
GGTTAGCA	0.257 ± 0.034
GTTTAGCA	0.102 ± 0.11
GGCAACAC	0.3658 ± 0.00072
ATAACACC	0.457 ± 0.0069
GCGCTTAC	0.216 ± 0.054
GCACCTGA	0.386 ± 0.0077
CTGCGAAA	0.342 ± 0.036
TAGGGCGA	-0.00769 ± 0.086
CGTGCTAC	0.128 ± 0.0037
AACTATAT	-0.0107 ± 0.13
AAGGTGCA	0.35 ± 0.01

Sequence	PBM E-score of 8-mer
TACACCCA	0.105 ± 0.011
ATAACGCC	0.28 ± 0.032
CACTTGCA	0.336 ± 0.012
AACCACTG	-0.317 ± 0.011
TGAGAGAA	0.0644 ± 0.036
CACCAAGC	0.129 ± 0.017
ACTGCTCG	0.0799 ± 0.013
CGCTAAAC	0.187 ± 0.1
ACTCATAA	-0.0942 ± 0.0043
CGATCACG	0.221 ± 0.037
CTCTGACA	0.233 ± 0.019
GCACTTCC	0.326 ± 0.017
AGGCGCGC	0.185 ± 0.039
ATCGGCTG	0.0647 ± 0.039
CACACACG	0.233 ± 0.057
AAGTTTCT	0.0712 ± 0.037
TGAGCCAA	-0.229 ± 0.019
GCACCTAA	0.339 ± 0.04
CACTCACG	0.266 ± 0.052
AAACCTCG	0.0284 ± 0.048
AGTAAATA	-0.121 ± 0.066
AGCGCCTC	0.268 ± 0.0083
GCCCCATA	-0.112 ± 0.064
AGGTGGGG	0.238 ± 0.056
ACTCCGGA	-0.0213 ± 0.013
GAACGAGC	-0.187 ± 0.063

Sequence	PBM E-score of 8-mer
AATCAGTC	-0.0936 ± 0.015
TGACCTCA	0.0321 ± 0.076
GACGCCTC	0.328 ± 0.017
CACAACCA	0.133 ± 0.025
ACTGTTAG	0.195 ± 0.048
AGTGTGGA	0.373 ± 0.035
GACGCGAA	0.138 ± 0.006
CGGTGCTA	0.258 ± 0.035
ACGCTACG	0.102 ± 0.023
GGTGATAA	0.37553 ± 0.00031
TAAGCGAA	-0.0797 ± 0.053
ATCCTGTA	-0.104 ± 0.036
CTGACAAC	0.259 ± 0.018
ACCACAAT	-0.0442 ± 0.058
ATCTAGAA	-0.151 ± 0.049
CATCGCGA	0.197 ± 0.0055
CACACCCG	0.448 ± 0.016
TCACGCGA	0.3949 ± 0.0026
AGAGGGCC	-0.194 ± 0.097
CGCATGGC	-0.0354 ± 0.028
AGTGAGAG	0.3 ± 0.0092
ATCGCAGC	0.0579 ± 0.024
ACGTATGC	0.0191 ± 0.0035
CCCACGTA	-0.0631 ± 0.1
CAAGGTCC	-0.257 ± 0.041
CCTTCCGC	0.168 ± 0.062

Sequence	PBM E-score of 8-mer
GTAGGTGA	0.379 ± 0.023
CAGATCAG	-0.0587 ± 0.00064
ATCAGGTA	-0.128 ± 0.008
GAACACCC	0.116 ± 0.0077
ATGGTGGC	0.274 ± 0.028
ACTCTTCG	0.113 ± 0.071
GCCACAGC	0.00288 ± 0.017
GCGACACA	0.31 ± 0.0039
TCCGTGAA	0.16 ± 0.012
CACTTCAA	0.213 ± 0.013
AAGTGTAC	0.00907 ± 0.056
AAGTGTGC	0.3891 ± 0.00091
CCACACTC	0.374 ± 0.015
ACTGGACC	-0.203 ± 0.069
CGCCCGTC	0.0569 ± 0.029
CGACACGA	0.174 ± 0.041
CGTGAGAC	0.2491 ± 0.0021
CCCTTAGG	0.00499 ± 0.015
ACTCTTAT	-0.0294 ± 0.038
ACTCGCGA	0.3822 ± 0.0018
CAAGCTTC	-0.215 ± 0.013
AAATGTGG	0.114 ± 0.01
CCGAGACG	-0.121 ± 0.015
AGCACCTA	0.409 ± 0.0069
TCCACGGA	-0.0375 ± 0.11
ACACATCG	0.394 ± 0.014

Sequence	PBM E-score of 8-mer
ATCGTGAG	0.208 ± 0.0056
AAGGTGAC	0.381 ± 0.026
AGGCGCGG	0.291 ± 0.017
AGCACTGA	0.0628 ± 0.0091
ATAACACG	0.303 ± 0.033
GCTTCACA	0.347 ± 0.013
CCCAACAC	0.343 ± 0.013
AGCCAATG	-0.218 ± 0.056
GTTCACTA	-0.0482 ± 0.02
ACACCCCA	0.376 ± 0.013
GAGGCTCA	-0.129 ± 0.025
CAGTAACC	0.048 ± 0.029
CCAACTCC	-0.0214 ± 0.0039
CAGAAATG	-0.202 ± 0.012
GAAGGTGA	0.348 ± 0.035
CCTGCGAA	0.367 ± 0.0099
CGTTAAAA	0.0585 ± 0.1
AGCATGGA	-0.0258 ± 0.071
ACACGTCA	0.319 ± 0.017
